The panel holds about 83,000 compounds, 20% with a hit somewhere; the sample as a whole holds those more often.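 96-well plates, one dose, 48 hours. Percent growth reported; active if below 10.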 A number with no mark means an inactive call. Activity calls are given as the source filed them.
Assays:
Experiment in all cases: NCI-60 one-dose screen, 48 h (100 = growth as untreated, 0 = no growth, -100 = all killed)
SK-MEL-2 melanoma = settings: 10 µM unless noted
SN12C renal = settings: 10 µM unless noted
UO-31 renal = settings: 10 µM unless noted
TK-10 renal = settings: 10 µM unless noted
ACHN renal = settings: 10 µM unless noted
CAKI-1 renal = settings: 10 µM unless noted
A498 renal = settings: 10 µM unless noted
CCRF-CEM leukemia = settings: 10 µM unless noted
MOLT-4 leukemia = settings: 10 µM unless noted
SR leukemia = settings: 10 µM unless noted
RPMI-8226 leukemia = settings: 10 µM
OVCAR-8 ovarian = settings: 10 µM unless noted
OVCAR-5 ovarian = settings: 10 µM unless noted
OVCAR-4 ovarian = settings: 10 µM unless noted
SK-OV-3 ovarian = settings: 10 µM
IGROV1 ovarian = settings: 10 µM unless noted
OVCAR-3 ovarian = settings: 10 µM unless noted
HS 578T breast = settings: 10 µM unless noted
NCI/ADR-RES ovarian = settings: 10 µM unless noted
EKVX NSCLC = settings: 10 µM unless noted

| SMILES | growth (SK-MEL-2 melanoma) | growth (SN12C renal) | growth (UO-31 renal) | growth (TK-10 renal) | growth (ACHN renal) | growth (CAKI-1 renal) | growth (A498 renal) | growth (CCRF-CEM leukemia) | growth (MOLT-4 leukemia) | growth (SR leukemia) | growth (RPMI-8226 leukemia) | growth (OVCAR-8 ovarian) | growth (OVCAR-5 ovarian) | growth (OVCAR-4 ovarian) | growth (SK-OV-3 ovarian) | growth (IGROV1 ovarian) | growth (OVCAR-3 ovarian) | growth (HS 578T breast) | growth (NCI/ADR-RES ovarian) | growth (EKVX NSCLC) |
| --- | --- | --- | --- | --- | --- | --- | --- | --- | --- | --- | --- | --- | --- | --- | --- | --- | --- | --- | --- | --- |
| CSc1ccc(OC(C)=O)cc1C | 92.7% | 104% | 77.2% | 91.1% | 98% | 96.4% | 86.3% | 88.5% | 89.6% | 95.7% | 101% | 100% | 99.4% | 99.6% | 95% | 103% | 106% | 103% | 103% | – |
| Cc1ccccc1-n1nnc(C(=O)Nc2ccc(-c3ccccc3)cn2)c1C | 42% [50 µM] | 64.4% [50 µM] | 38.8% [50 µM] | – | 46% [50 µM] | 31.1% [50 µM] | 61.2% [50 µM] | – | 8.31% [50 µM] (active) | 16% [50 µM] | – | 41.2% [50 µM] | 87.1% [50 µM] | 11.5% [50 µM] | – | 71% [50 µM] | 68.8% [50 µM] | 90% [50 µM] | 33.3% [50 µM] | 34.8% [50 µM] |
| N#C/C(=C\c1ccc[nH]1)c1cc2ccccc2[nH]1 | 65.9% | 72.3% | 55% | – | 69.7% | – | 69.2% | 52% | 62.9% | 68.3% | – | 74.9% | 82.4% | 24.1% | – | 59.2% | 81.1% | 87.5% | 76.9% | 37.4% |
| O=C1/C(=C/c2ccc(Cl)cc2)CN(Cc2cn(CCCNc3ccnc4cc(Cl)ccc34)nn2)C/C1=C\c1ccc(Cl)cc1 | -35.2% (active) | -80.2% (active) | -98% (active) | -56.6% (active) | -99.3% (active) | -20.4% (active) | -61.3% (active) | -31.2% (active) | -16.7% (active) | -31.9% (active) | -49.3% (active) | -42.3% (active) | -74.1% (active) | -9.71% (active) | -48.5% (active) | -0.666% (active) | -90.4% (active) | 9.27% (active) | – | – |
| CN([N-]C(=O)CC(=O)[N-]N(C)C(=S)c1ccccc1)C(=S)c1ccccc1.[Cu+2] | -90.2% (active) | -97.9% (active) | -97.5% (active) | -99.1% (active) | -50.6% (active) | -94.7% (active) | -93.9% (active) | -19.7% (active) | -36.2% (active) | -17.7% (active) | -13.7% (active) | -39.1% (active) | -53.4% (active) | -98.4% (active) | -99.1% (active) | -93.2% (active) | -85.7% (active) | -12.3% (active) | -3.82% (active) | – |
| CCCC1=NNC(=O)C1 | 106% | 101% | 82.8% | 97.2% | 103% | 94.8% | 109% | 100% | 97.2% | 103% | 100% | 102% | 103% | 106% | 104% | 103% | 120% | 110% | – | – |
| Cc1c(C(=O)Nc2nc(-c3ccccc3)cs2)nnn1-c1cccc2ccccc12 | 48.2% [50 µM] | 67.9% [50 µM] | 49.7% [50 µM] | – | 58.1% [50 µM] | – | 58.5% [50 µM] | 47.2% [50 µM] | 30.4% [50 µM] | 29.2% [50 µM] | – | 50.9% [50 µM] | 86.8% [50 µM] | 23.7% [50 µM] | – | 69.9% [50 µM] | 71.8% [50 µM] | 79.5% [50 µM] | 65.1% [50 µM] | 39.3% [50 µM] |
| COc1ccc(Nc2nc(NCCNc3ccnc4cc(Cl)ccc34)nc(N3CCOCC3)n2)cc1 | 78.8% | 61.4% | 45.3% | 103% | 63.2% | 80.2% | -17.7% (active) | 56.4% | 35.6% | 7.72% (active) | 45.9% | 71.4% | 130% | 81.3% | 100% | 72.8% | 73.4% | 66.3% | 76.2% | – |
| Brc1ccc(SCN(CSc2ccc(Br)cc2)Cc2ccccc2)cc1 | 94.6% | 27.3% | 39% | 113% | 87.3% | 73% | 56.3% | 4.88% (active) | 17% | 34.6% | 36.3% | 74.4% | 90.1% | 75.5% | 93.9% | 35.6% | 91.6% | 88.1% | 73.4% | – |
| CCCCCCCCCCCCSC1=CC(=O)C=CC1=O | 90.1% | 55.1% | 52.8% | 118% | 81% | 52.6% | 107% | -10% (active) | -0.985% (active) | 71.5% | -8.18% (active) | 35.1% | 89.7% | 57.1% | 82.3% | -26.6% (active) | 73.2% | 63.8% | 59.8% | – |
| COc1cc2cc(Oc3ccc(NC(=O)Nc4cccc(C(F)(F)F)c4)cc3)c(C)nc2cc1OCCN1CCCCC1 | -65.9% (active) | -88.9% (active) | -92.1% (active) | – | -73.3% (active) | -77.7% (active) | 51% | – | -54.9% (active) | -19.4% (active) | – | -38.7% (active) | 61.6% | -12.9% (active) | – | -31.2% (active) | -92.6% (active) | -53.6% (active) | 20.1% | 27.5% |
| Cc1c(C(=O)Nc2nc(-c3ccccc3)cs2)nnn1-c1ccccc1Br | 40.1% [50 µM] | 50.9% [50 µM] | 41.7% [50 µM] | – | 41.9% [50 µM] | – | 50.5% [50 µM] | – | 17% [50 µM] | 17% [50 µM] | – | 40.1% [50 µM] | 77.4% [50 µM] | 19.6% [50 µM] | – | 68.3% [50 µM] | 57.3% [50 µM] | 65.3% [50 µM] | 38.1% [50 µM] | 30.7% [50 µM] |
| CCOC(=O)c1cc2c(n(C)c1=O)-c1cnn(-c3ccc(OC)cc3)c1CC2 | 105% | 99.8% | 77.5% | 130% | 81.4% | 89.8% | 87% | 89.5% | 94.2% | 87.2% | 89.1% | 93.8% | 95.2% | 106% | 108% | 115% | 107% | 119% | – | – |
| CSc1nnc(-c2sc3nnc(-c4ccccc4)c(-c4ccccc4)c3c2O)o1 | 102% | 75.7% | – | 100% | 83.6% | 43.5% | – | 47.4% | 61.8% | 62.5% | 67.2% | 85.8% | 101% | – | 85.5% | – | 86.8% | 98.4% | – | 77.5% |
| COc1cc2nc(N3CCC[C@H](NC4=CC(=O)c5ccccc5C4=O)C3)nc(N)c2cc1OC | 111% | 65.4% | -76.1% (active) | -72.6% (active) | -100% (active) | -56.6% (active) | 93% | -23.5% (active) | -41.3% (active) | -20.1% (active) | -50.1% (active) | -57.2% (active) | 125% | -88% (active) | 116% | -81.6% (active) | -57.7% (active) | -49.1% (active) | 29.4% | – |
| c1ccc(-c2n(Cc3ccc4ccccc4n3)c3ccccc3[n+]2Cc2ccc3ccccc3n2)cc1 | -20.7% (active) | 2.63% (active) | 27.8% | – | – | -17.6% (active) | – | 12.5% | -16.9% (active) | -19.1% (active) | – | 7.66% (active) | 12.8% | 7.64% (active) | – | -34.3% (active) | 0.883% (active) | 2.04% (active) | 73.4% | 13.5% |
| Cn1c(=O)c(S(=O)(=O)c2ccccc2)cc2ccc3c(cnn3-c3ccc(Cl)cc3)c21 | 87.2% | 86.6% | 52.2% | 81.5% | 58.2% | 82.8% | 53.5% | 95.8% | 94.8% | 79% | 75.9% | 60.9% | 94.3% | 39.1% | 69.7% | 96% | 94.5% | 69.3% | 81.5% | – |
